# Data: PubChem BioAssay AID504326 (The Scripps Research Institute Molecular Screening Center, 2011)
# About 990 (0.29%) of roughly 340,000 compounds were called active. Shown is part of a subset that was picked to be rich in actives. Unmarked numbers belong to inactive results. No stated cut-off is given here; in the data, active means activation above about 18%; inactive means the rest.
# Target: Mu-type opioid receptor (Homo sapiens) + Delta-type opioid receptor (Homo sapiens) (UniProt P35372+P41143)
# Assay: inducers of mu-delta opioid receptor heterodimers – cell-based, luminescence, primary screen (AID 504326);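 further: 0% = vehicle-treated cells and 100% = reference agonist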
# Settings: cells, OPRM1-OPRD1 heterodimerization, at 9.3 µM, active compounds read high
# Sequence of Mu-type opioid receptor (Homo sapiens) + Delta-type opioid receptor (Homo sapiens) (P35372 whole entry, looked up): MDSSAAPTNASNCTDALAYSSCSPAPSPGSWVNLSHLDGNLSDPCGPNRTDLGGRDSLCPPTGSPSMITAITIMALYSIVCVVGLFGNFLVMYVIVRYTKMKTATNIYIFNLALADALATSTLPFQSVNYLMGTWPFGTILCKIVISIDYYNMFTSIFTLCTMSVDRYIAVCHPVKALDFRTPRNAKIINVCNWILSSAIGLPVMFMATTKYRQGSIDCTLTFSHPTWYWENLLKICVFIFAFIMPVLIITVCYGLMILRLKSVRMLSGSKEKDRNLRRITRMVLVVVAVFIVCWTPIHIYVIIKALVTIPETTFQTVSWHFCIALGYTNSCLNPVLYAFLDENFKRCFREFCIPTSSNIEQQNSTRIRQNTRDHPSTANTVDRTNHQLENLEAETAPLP
# Sequence of Mu-type opioid receptor (Homo sapiens) + Delta-type opioid receptor (Homo sapiens) (P41143 whole entry, looked up): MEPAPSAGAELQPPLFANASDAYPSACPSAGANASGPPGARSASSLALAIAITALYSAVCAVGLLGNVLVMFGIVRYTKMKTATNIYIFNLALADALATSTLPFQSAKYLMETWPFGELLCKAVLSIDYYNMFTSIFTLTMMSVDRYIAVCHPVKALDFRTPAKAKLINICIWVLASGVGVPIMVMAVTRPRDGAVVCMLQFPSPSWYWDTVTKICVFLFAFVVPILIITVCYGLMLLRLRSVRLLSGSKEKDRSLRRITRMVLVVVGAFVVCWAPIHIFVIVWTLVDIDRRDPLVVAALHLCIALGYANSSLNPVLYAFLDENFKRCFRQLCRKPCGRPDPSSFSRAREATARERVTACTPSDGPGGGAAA
row,SMILES,activation
1,O=C1C=C(NS(=O)(=O)c2ccccc2)C(=O)c2ccccc21,1.48%
2,CC(NC(=O)C(C)(C)C)C(c1cccs1)N1CCN(Cc2ccccc2)CC1 (stereo unspecified),-1.34%
3,COc1cc(C(=O)OCC(=O)NC23CC4CC(CC(C4)C2)C3)cc(OC)c1OC,-1.44%
4,O=C(NCc1ccccn1)Nc1ccc(Cl)cc1,-2.12%
5,Cc1ccc(S(=O)(=O)N(CC(=O)Nc2cccnc2)c2ccc(Br)cc2)cc1,24.9% (active)
6,N#C/C(=C(/O)Cc1cccc2ccccc12)c1nc2ccccc2s1,-0.06%
7,COc1cccc(NC(=O)c2ccccc2N(Cc2ccccc2)S(C)(=O)=O)c1,-3.67%
8,CCc1ccc(N(CC(=O)NCc2cccnc2)S(=O)(=O)c2ccccc2)cc1,-1.13%
9,COC(=O)C1=C(C)N(C)C(=S)NC1c1cc(OC)ccc1OC (stereo unspecified),1.16%
10,N#CC(C(=O)c1ccc(S(=O)(=O)N2CCCCCC2)cc1)c1nc2ccccc2[nH]1 (stereo unspecified),24.1% (active)
11,CCOC(=O)C1(CC2CCCCO2)CCN(Cc2nc(-c3cccs3)oc2C)CC1 (stereo unspecified),45.6% (active)
12,Cc1ccc(C2C(C#N)C(C#N)N3CCCN23)cc1 (stereo unspecified),0.61%
13,C=C(C)COc1ccc(-c2n[nH]c(C)c2-c2ccccc2)c(O)c1,20.9% (active)
14,CC(C)NS(=O)(=O)c1ccc(NC(=O)C2CCCCC2)cc1,-1.18%
15,CC(C)(C)OC(=O)N1CCC(NC(=O)c2[nH]cnc2C(=O)N[C@@H](Cc2ccccc2)C(=O)OCc2ccccc2)CC1,21.9% (active)
16,O=C(N[C@@H](Cc1ccccc1)C(=O)OCc1ccccc1)c1nc[nH]c1C(=O)NC1CCNCC1,-2.25%
17,CC1CN(CCCOc2ccccc2-c2ccccc2)CC(C)O1 (stereo unspecified),4.64%
18,Cc1ccc(N2C(=O)N3[C@@H]4c5ccccc5OC[C@@H]4[C@@H](c4ccccc4)[C@@]3(C)C2=O)cc1,-1.07%
19,CCOC(=O)N1CCN(c2c(NCCN3CCN(c4ccccc4F)CC3)c(=O)c2=O)CC1,-1.83%
20,CC1=NNC(=O)C1CCC(=O)N/N=C\c1ccc(Cl)c(Cl)c1 (stereo unspecified),-0.87%
21,CCOc1ccc(NC(=O)C2CC(=O)N=C(N)S2)cc1 (stereo unspecified),-2.05%

row,SMILES,activation
1,COc1ccc(NC(=O)CN(C)C(=O)c2ccc(COc3ccccc3)o2)cc1,-1.92%
2,CC(NC(=O)c1ccccc1)C(=O)Nc1ccccc1 (stereo unspecified),-3.96%
3,CN(CC(=O)NCCc1ccccc1)S(=O)(=O)c1cnc[nH]1,-1.45%
4,Cc1ccc(Nc2ccccc2N)cc1,21.4% (active)
5,O=C(CCl)N(Cc1cccc([N+](=O)[O-])c1)c1cccc(Cl)c1,31.3% (active)
6,COc1cc2c(cc1OC)CC1(CCCCC1)N=C2,-3.02%
7,O=C(CNC(=O)c1ccccc1F)c1ccc(Br)cc1,-3.5%
8,O=C(COc1ccc2ccc(=O)oc2c1)NCC(O)c1ccccc1 (stereo unspecified),-1.9%
9,CC(=O)CSc1nc(CCc2ccccc2)c(C#N)c(=O)[nH]1,-2.33%
10,Cn1cccc1/C=N/NC(=O)c1ccc(OC(F)(F)C(F)F)cc1,-1.62%
11,CCS(=O)(=O)c1ccc(O)c(NC(=O)COc2ccc(Cl)cc2)c1,-5.16%
12,CC(OC(=O)c1ccc([N+](=O)[O-])cc1)C(=O)NCC1CCCCC1 (stereo unspecified),0.26%
13,Nc1c(Cl)cc(S(N)(=O)=O)cc1S(N)(=O)=O,-5.23%
14,Cc1ccc(F)cc1S(=O)(=O)Nc1cccc(C(=O)N2CCCC(C(N)=O)C2)c1 (stereo unspecified),3.39%
15,CCOC(=O)c1sc(NC(=O)C2CSC3(C)CCC(=O)N23)nc1C (stereo unspecified),-4.78%
16,NS(=O)(=O)c1ccc(CCNc2nc(C(F)(F)F)nc3ccccc23)cc1,-1.85%
17,Cc1cc(NC(=O)c2cc3ccccc3o2)no1,-2.3%
18,C[C@H]1CCC(=O)N([C@H](CSc2ccccc2)Cc2ccccc2)CC1,2.5%
19,Cc1ccc(CNC(=O)CC(NC(=O)c2ccccc2)c2ccccc2)cc1 (stereo unspecified),22.7% (active)
20,O=[N+]([O-])c1ccc(N2CCSCC2)cc1O,0.34%
